About 83,000 compounds went through this panel and 20% of them were active in at least one assay; those are over-represented in the sample as a whole.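 Negative percent growth values reflect cell death: -40 means 40% of the cells present at the start died, and -100 means all died.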 The source made the active and inactive calls.

In this test the test system is OVCAR-4 ovarian. Kind of test: NCI-60 one-dose screen, 48 h (100 = growth as untreated, 0 = no growth, -100 = all killed). The note with it: 10 µM unless noted. How it is done: Growth inhibition of the OVCAR-4 human tumor cell line is measured as a screen for anti-cancer activity. Cells are grown in 96 well plates and exposed to the test compound for 48 hours. Compounds are tested at a single concentration, which is 10^-5 M for most compounds. The reported endpoint is percent growth (GI% or GIPRCNT), where numbers from 0 - 100% represent growth inhibition, and numbers from -100% - 0 represent cell death. For example, a value of 40 represents 60% growth inhibition. A value of 0 means no net growth occurred over the course of the experiment. A value of -40 indicates 40% of cells at the beginning of the experiment died by the end of the experiment. A value of -100 means all cells are dead at the end of the experiment.
NCI-60 Human Tumor Cell Lines Screen was performed using the standard one-dose NCI protocol, which is described in more detail at https://dtp.cancer.gov/discovery_development/nci-60/default.htm.
Compounds with GIPRCNT values below 10 were considered active. Activity score was based on GIPRCNT using the following formula: […]
Score is 0 for GIPRCNT values of 100 or above, 50 for GIPRCNT values of 0, and 100 for GIPRCNT values of -100.
In the case of `CN(C)c1cnccn1`, the growth was 82.3% (inactive). Regarding `NC(N)=N/N=C(/c1ccccc1)c1ccccc1F`, the growth was 36.7% (inactive). In the case of `C=C1C(=O)O[C@H]2[C@H]1CC/C(Cn1cc(CNCCc3c[nH]c4ccc(Cl)cc34)nn1)=C\CC[C@@]1(C)O[C@@H]21` it was 41.7% (inactive); in that of `COc1cc(-c2ccc(N=Nc3c(O)c(C(=O)Nc4ccccc4OC)cc4ccccc34)c(OC)c2)ccc1N=Nc1c(O)c(C(=O)Nc2ccccc2OC)cc2ccccc12`, 98.9% (inactive); in that of `CCOC(=O)c1sc2ccc(NCc3nc[nH]c3C)cc2c1NC(=O)c1cc(OC)c(OC)c(OC)c1`, 74% (inactive). Consider `CC[C@]1(O)C[C@H]2CN(CCc3c([nH]c4ccccc34)[C@@](C(=O)OC)(c3cc4c(cc3OC)N(C=O)[C@H]3[C@@](O)(C(=O)OC)[C@H](OC(C)=O)[C@]5(CC)C=CCN6CC[C@]43[C@@H]65)C2)C1`, for which the growth was 49.2% (inactive).

For `OC(c1cccc(OCc2ccccc2)c1)c1nnc(-c2ccccc2)o1` (stereo not given), the growth was 87.1% (inactive). With `CN1C(=O)CCC(N2C(=O)c3cccc(NCCOCCOCCNC(=O)c4cc5c(o4)C(=O)c4ccccc4C5=O)c3C2=O)C1=O` (stereo not given), the growth was -95.3% (active). In the case of `COc1cccc(/C=C2\COc3ccc(O)cc3C2=O)c1OC`, the growth was 92.5% (inactive). As for `COc1ccc(/C=C2\COc3ccc(O)cc3C2=O)c(OC)c1`, the growth was 96.1% (inactive). Regarding `COc1ccc(-c2nnc(SCC(=O)NC3=NN=C(c4ccccc4)CS3)o2)cc1`, the growth was 100% (inactive). Under `O=C1NN(C(=O)c2ccc(O)cc2)C(c2ccccc2)=N/C1=C\c1cn(-c2ccccc2)nc1-c1ccccc1` stands 95.3% (inactive).

On to `CN(C)CCCCNc1ccc(NCCCCN(C)C)c2c1C(=O)c1c(O)ccc(O)c1C2=O`, for which the growth was 64% (inactive). Take `Cc1cc(-c2ccccc2)cc(SC#N)[n+]1[O-]`: the growth is 41.2% (inactive).

With `CN1CCN(CCCOc2ccc3nc(Nc4cc(Cl)cc(Cl)c4)ccc3c2)CC1`, the growth is -23.9% (active). Under `O=c1[nH]nc(-c2ccc(Cl)cc2)cc1Cc1ccccc1` stands 95.1% (inactive); under `NC(=O)c1c(NC(=O)c2ccccn2)sc2c1CCC(=O)C2`, -7.1% (active); under `CCNCCNc1cc(-c2ccc(C(=O)OC)cc2)c(C#N)c2nc3ccccc3n12`, -19.2% (active). Under `N#C/C=C(\c1ccc([N+](=O)[O-])cc1)n1nnc2cc(Cl)c(Cl)cc21` stands 0.234% (active); under `CC(C)OC(=O)OCOP(=O)(OCOC(=O)OC(C)C)C1CCCN(O)C1=O` (stereo not given), 36% (inactive); under `N=c1ccn2c(n1)OC1C(O)C(CO)OC12` (stereo not given), 52.4% (inactive). In the case of `CCC(C)NCc1ccccc1` (stereo not given) it was 109% (inactive); in that of `C=C1c2c(C)nn(-c3ccc(S(N)(=O)=O)cc3)c2N(C)C23CC1C1(C)c4c(C)nn(-c5ccc(S(N)(=O)=O)cc5)c4N(C)C(C)(CC12)C3` (stereo not given), 39.3% (inactive); in that of `O=C1C2=C(CCN(Cc3ccccc3)C2)N2CCN=C2N1Cc1ccc(F)cc1F`, -2.31% (active). `C[C@@H]1CC[C@@H]2[C@@H]1[C@H](OC(=O)c1ccc3ccccc3c1)[C@]1(C3CCCCC3)C[C@@H](OC(=O)CO)[C@@]2(C)O1`: the growth is 55.5% (inactive). Under `CNC1(C#N)CCN(Cc2ccccc2)CC1` stands 103% (inactive). Under `CS(=O)(=O)c1ccc(N/N=C/c2c(-c3ccc(S(C)(=O)=O)cc3)[nH]c3ccc(F)cc23)cc1` stands 40.2% (inactive); under `C=CC(=O)Nc1cccc(C)c1Nc1cc(-c2cccnc2Cc2c(C)c(OC)cc(OC)c2C)ncn1`, 41.9% (inactive). In the case of `N=C(N)c1ccc(-c2ccc(/C=C/c3ccccc3)s2)cc1` it was -24.8% (active); in that of `COc1ccc(O)c(-c2cc(-c3ccccc3)c(C#N)c(=O)[nH]2)c1`, 97.4% (inactive). With `O=[N+]([O-])c1ccc(-c2cc3c(Nc4ccc(OCc5cccc(Cl)c5)c(Cl)c4)ncnc3s2)cc1`, the growth is 41.1% (inactive).

For the molecule `C=C(CNCCc1ccc(O)cc1)[C@@H]1CC[C@]2(COC3CCCCO3)CC[C@]3(C)[C@H](CC[C@@H]4[C@@]5(C)CCC(NCCO)C(C)(C)[C@@H]5CC[C@]43C)[C@@H]12` (stereo not given in full), the growth was -91.5% (active). `Cc1ccc(-n2nnc(C3=NCCc4c3[nH]c3ccc(Cl)cc43)c2C)cc1`: the growth was 76.8% (inactive). Under `C[C@H]1[C@H]2C3=CC[C@@H]4[C@@]5(C)C/C(=C/c6ccncc6)C(=O)C(C)(C)[C@@H]5CC[C@@]4(C)[C@]3(C)CC[C@@]2(C(=O)N2CCN(C)CC2)CC[C@@H]1C` stands 73.6% (inactive). `N#C/C(=C\c1ccc(Br)cc1)n1nnc2ccccc21`: the growth was 6.76% (active).

For `O=C(Nc1ccccc1)c1sc(-c2cccc(C(F)(F)F)c2)cc1O`, the growth is 76.1% (inactive).

Turning to `CCCCCCCSc1ccc(C(=O)O)cc1`, the growth was 93.9% (inactive). Turning to `CCn1nc(C#Cc2c(C)ccc3c(Nc4ccc(Cl)cc4)nccc23)c2c(N)ncnc21`, the growth was 41.5% (inactive). Turning to `N=C(N)c1ccc(-c2ccc(-c3ccc(Cl)c(Cl)c3)o2)cc1`, the growth was -13.1% (active). `Oc1[nH]c2ccccc2c1/C=c1/cc2c(c(-c3ccc(F)cc3)n1)=Nc1ccccc1-2`: the growth was -65.1% (active).

For the origin of these results see PubChem BioAssay (NCI).
